The results in this text go back to the supplement of paper PMC10338343.

± gives the standard deviation.

The subject of test [1] is MILI (PIWIL2) piRISC loaded with L1MC piRNA (26 nt). Put plainly: pre-steady-state target cleavage rate (min^-1); guide: L1MC piRNA 5'p-UAACUAAAUACUAUGCAAGCUGUAGG; higher = faster piRNA-guided slicing of the target. As to conditions: auxiliary factor: 500 nM mouse GTSF1. The gist of the method:
(§1)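 In this Cleave-'n-Seq assay, uncleaved targets were sequenced and normalised to depth and to weakly complementary targets. They came from a transcribed, DNA-blocked target RNA library […] mixed with 1 nM active affinity-purified piRISC carrying one synthetic guide, with or without 500 nM GTSF1 partner protein, in HEPES–potassium acetate buffer at 33 °C for 0–8 or 0–960 min. After three trials were pooled and k3 was capped at 0.0001 min^-1, the pre-steady-state cleavage rate was obtained from a burst-and-steady-state fit.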

In test [2] the test system is EfPiwi piRISC loaded with L1MC piRNA (26 nt). As to the kind of experiment: pre-steady-state target cleavage rate (min^-1); auxiliary factor: 500 nM Ephydatia muelleri Gtsf1; guide: L1MC piRNA 5'p-UAACUAAAUACUAUGCAAGCUGUAGG; MIWI and MILI are mouse PIWI proteins and EfPiwi is from a freshwater sponge; tags in brackets are library labels; higher = faster piRNA-guided slicing of the target. The gist of the method: as §1

UCCUGGAUCAGCUUGCCAUAGUAUUUAGUUA: the “pre-steady-state target cleavage rate” value is 0.0992 ± 0.014 in test [1] and 0.00658 ± 0.0025 in test [2].

UCCUGGUACAGCUUGCAUAGUAUUAACAAA: the “pre-steady-state target cleavage rate” value in test [1] stood at 0.0231 ± 0.0084; in test [2], 0.00261 ± 0.0023.

For the sequence UCCUCCUACAGCAUGCAUAGUAUUUAGAUA, the “pre-steady-state target cleavage rate” value in test [1] stood at 0.176 ± 0.027; in test [2], 0.00452 ± 0.0019.

As to UCCUCCUACACCUUGCAUAGUAUUUACUUA, the “pre-steady-state target cleavage rate” value in test [1] turned out to be 0.128 ± 0.038; in test [2], 0.00326 ± 0.0032.

On to UCCUGCUACAGCUUGCAUAGUAUUAACAAA, for which the “pre-steady-state target cleavage rate” value amounted to 0.0401 ± 0.011 in test [1] and 0.00321 ± 0.0023 in test [2].

With UCCUGGUACAGCUUGCAUACUAUUAAGUUA, the “pre-steady-state target cleavage rate” value was 0.0468 ± 0.016 in test [1] and 0.00282 ± 0.0022 in test [2].

As for UCCUGGAUGAGCUUGCAUAGUAUAAAGUUA, the entries for the “pre-steady-state target cleavage rate” value in test [1] and in test [2] were 0.255 ± 0.047 and 0.00848 ± 0.0042, respectively.

Consider UCCUCCAUCAGCUUGCAUAGUAUUUACAAA, for which the “pre-steady-state target cleavage rate” value in test [1] was found to be 0.0667 ± 0.017; in test [2] it was 0.00282 ± 0.0024.

In the case of UCCUCCUACAGCUUGCAUAGUUUUUUCAAA, the “pre-steady-state target cleavage rate” value came to 0.0513 ± 0.014 in test [1] and 0.00481 ± 0.0034 in test [2].

As to UCCUGCUACAGCUUGCAUAUGUAUUUAGUUA, the “pre-steady-state target cleavage rate” value in test [1] amounted to 0.0123 ± 0.0069; in test [2] it was 0.00294 ± 0.0023.

Regarding UCCUGGAACAGCUUGCAUAGUAUUUGUUA, the entries for the “pre-steady-state target cleavage rate” value in test [1] and in test [2] were 0.0747 ± 0.021 and 0.00531 ± 0.0019, respectively.

Regarding UCCUCCUACAGCUUGCAUUGUAUUAAGUUA, the “pre-steady-state target cleavage rate” value in test [1] was 0.132 ± 0.023; in test [2] it was 0.00681 ± 0.0032.

Turning to UCCUGGUACAGCUUGCAUAGUAUUAUCUAA, the “pre-steady-state target cleavage rate” value in test [1] is 0.0327 ± 0.012; in test [2], 0.00312 ± 0.0027.

In the case of UCCUGGAUGAGCUUGCAUAGUAAAUAGUUA, the “pre-steady-state target cleavage rate” value in test [1] came to 0.114 ± 0.015; in test [2] it was 0.00329 ± 0.0025.

Turning to UCCUCCUACAGCUUGCAUAGUAUAAAGUAA, the “pre-steady-state target cleavage rate” value in test [1] was 0.0819 ± 0.019; in test [2], 0.0031 ± 0.0024.

Turning to UCCUGCUACAGCUUGCAUAGUAUAUACAAA, the “pre-steady-state target cleavage rate” value was determined as 0.0701 ± 0.019 in test [1] and 0.00238 ± 0.0022 in test [2].

Take UCCUCCAUCAGCUUGCAUAGUAUUUUCAAA: the “pre-steady-state target cleavage rate” value was 0.0846 ± 0.02 in test [1] and 0.00384 ± 0.0024 in test [2].

UCCUCCUACAGCUUGCAAAGAAUUUAGUUA: the “pre-steady-state target cleavage rate” value in test [1] was 0.0165 ± 0.0051; in test [2], 0.0033 ± 0.0027.

Regarding UCCUCCUACUCGUUGCAUAGUAUUUAGAAA, the “pre-steady-state target cleavage rate” value in test [1] was determined as 0.076 ± 0.019; in test [2] it was 0.004 ± 0.0035.

In the case of UCCUGGAACAGGUUCCAUAGUAUUUAGUUA, the entries for the “pre-steady-state target cleavage rate” value in test [1] and in test [2] were 0.202 ± 0.066 and 0.00255 ± 0.0024, respectively.

Turning to UCCUGGAAGUCCUUGCAUAGUAUUUAGAAA, the “pre-steady-state target cleavage rate” value turned out to be 0.151 ± 0.03 in test [1] and 0.00315 ± 0.0023 in test [2].

Turning to UCCUGGAACAGCUUGCAUAGUAAUUAGUAA, the “pre-steady-state target cleavage rate” value in test [1] is 0.108 ± 0.015; in test [2], 0.00418 ± 0.0019.

Turning to UCCUGGAUGUGCUUGCAUAGUAUUUACAAA, the figures for the “pre-steady-state target cleavage rate” value in test [1] and in test [2] were 0.00913 ± 0.0046 and 0.00369 ± 0.0033, respectively.

On to UCCUGGAACAGCUUGCAUAGUAUUUAUGUUA, for which the figures for the “pre-steady-state target cleavage rate” value in test [1] and in test [2] were 0.127 ± 0.018 and 0.0035 ± 0.002, respectively.

UCCUGGAUGAGCUUGCAAAGUAUUUAGAAA: the “pre-steady-state target cleavage rate” value in test [1] came out at 0.0447 ± 0.013; in test [2], 0.00395 ± 0.0031.

In the case of UCCUCCUACAGCUUGCAUAGUAUUUUCAUA, the “pre-steady-state target cleavage rate” value in test [1] was 0.091 ± 0.02; in test [2] it was 0.00665 ± 0.0037.

As to UCCUCCUACAGCUUGCAUAGUUUUUAGAUA, the “pre-steady-state target cleavage rate” value in test [1] was 0.0768 ± 0.022; in test [2], 0.00341 ± 0.0022.

UCCUGCUACAGCUUGCAUAUAUUUAGUUA: the “pre-steady-state target cleavage rate” value in test [1] amounted to 0.046 ± 0.011; in test [2] it was 0.00528 ± 0.0031.

On to UCCUGGAACAGCUUGCAUAGUAAUUUGUUA, for which the “pre-steady-state target cleavage rate” value in test [1] is 0.0687 ± 0.013; in test [2], 0.0032 ± 0.002.

For UCCUCCUACAGCUUGCUUAGUAUUUACAAA, the “pre-steady-state target cleavage rate” value stood at 0.0922 ± 0.021 in test [1] and 0.00329 ± 0.003 in test [2].

As to UCCUCCUAGAGCUUGCAUAGUAUUUACUUA, the “pre-steady-state target cleavage rate” value in test [1] came out at 0.146 ± 0.03; in test [2], 0.00356 ± 0.0033.

As for UCCUGCUACAGCAUGCAUAGAAUUUAGUUA, the “pre-steady-state target cleavage rate” value in test [1] amounted to 0.0922 ± 0.021; in test [2] it was 0.00243 ± 0.002.
